Experimental data as given in the antibiotic and cytotoxicity screens of Wong et al. (2023).
Among all 39,000 compounds or so, about 3,300 (8.5%) were called active. What follows is part of a selection rich in actives, with near analogues and random picks from the rest.

test system: HepG2; assay: cytotoxicity call (relative viability < 0.9); details: 10 µM

SMILES	cytotoxicity call
COc1ccc(NC(=O)Nc2ccc3c(c2)C(=O)N([C@@H](C)CO)C[C@H](C)[C@H](CN(C)Cc2ccc(Cl)c(Cl)c2)OCCCC[C@@H](C)O3)cc1	inactive
C[C@@H]1CN([C@@H](C)CO)C(=O)c2cccc(NC(=O)Nc3ccccc3)c2O[C@@H]1CN(C)Cc1ccc(C(F)(F)F)cc1	inactive
C[C@@H]1CN([C@H](C)CO)C(=O)c2cc(NC(=O)Nc3ccc(C(F)(F)F)cc3)ccc2O[C@@H](C)CCCCO[C@H]1CN(C)C(=O)C1CCCCC1	inactive
C[C@@H]1CCCCO[C@@H](CN(C)Cc2ccc(C(=O)O)cc2)[C@@H](C)CN([C@H](C)CO)C(=O)c2cc(NS(=O)(=O)c3cccs3)ccc2O1	inactive
COc1ccc(CN(C)C[C@H]2OCCCC[C@@H](C)Oc3ccc(NC(=O)Nc4ccc(OC)cc4)cc3C(=O)N([C@@H](C)CO)C[C@H]2C)cc1	active
COc1cc2ncnc(Nc3ccc(F)c(Cl)c3)c2cc1OCCCN1CCOCC1	active
C[C@@H]1CN([C@@H](C)CO)C(=O)c2cc(NC(=O)Nc3cccc4ccccc34)ccc2O[C@@H](C)CCCCO[C@H]1CN(C)CC1CCCCC1	active
COc1ccc(CN(C)C[C@H]2OCCCC[C@H](C)Oc3ccc(NS(=O)(=O)c4ccc(OC)cc4)cc3C(=O)N([C@@H](C)CO)C[C@@H]2C)cc1	inactive
C[C@@H]1CN([C@H](C)CO)C(=O)c2cc(NS(=O)(=O)c3ccc(Cl)cc3)ccc2O[C@@H](C)CCCCO[C@H]1CN(C)C(=O)Nc1ccc2c(c1)OCO2	inactive
C[C@H]1CN([C@@H](C)CO)C(=O)c2cccc(NC(=O)Nc3cccc4ccccc34)c2O[C@H]1CN(C)CC1CCCCC1	inactive
Cc1ccc(S(=O)(=O)N(C)C[C@H]2OCCCC[C@H](C)Oc3ccc(NS(=O)(=O)c4ccc(Cl)cc4)cc3C(=O)N([C@@H](C)CO)C[C@@H]2C)cc1	active
CNC[C@@H]1Oc2ccc(NC(=O)Cn3cnnn3)cc2CC(=O)N([C@@H](C)CO)C[C@H]1C	active
COc1ccc(NC(=O)N(C)C[C@@H]2Oc3ccc(NS(=O)(=O)c4cn(C)cn4)cc3C(=O)N([C@H](C)CO)C[C@H]2C)cc1	inactive
C[C@@H]1CN([C@@H](C)CO)C(=O)Cc2cc(NS(C)(=O)=O)ccc2O[C@@H]1CN(C)Cc1ccc(C(=O)O)cc1	inactive
C[C@H](CO)N1C[C@H](C)[C@H](CN(C)C(=O)CCC(F)(F)F)OCCCC[C@H](C)Oc2ccc(NC(=O)Cc3ccccc3)cc2C1=O	inactive
C[C@H]1CN([C@@H](C)CO)C(=O)CCCn2cc(nn2)CO[C@H]1CN(C)S(=O)(=O)c1ccc(-c2ccccc2)cc1	inactive
C[C@H]1CN([C@@H](C)CO)C(=O)c2cc(NS(=O)(=O)c3ccccc3)ccc2O[C@H]1CN(C)Cc1ccc(Oc2ccccc2)cc1	inactive
Cc1ccc(S(=O)(=O)Nc2ccc3c(c2)C(=O)N([C@@H](C)CO)C[C@@H](C)[C@H](CN(C)C(=O)NC2CCCCC2)OCCCC[C@@H](C)O3)cc1	active
O=C(O)CCN1CCCC1=O	inactive
C[C@@H]1CCCCO[C@H](CN(C)C(=O)C2CCCCC2)[C@@H](C)CN([C@H](C)CO)C(=O)c2cc(NC(=O)C3CCCCC3)ccc2O1	inactive
C[C@H]1CN([C@@H](C)CO)C(=O)Cc2cc(NC(=O)Nc3ccccc3)ccc2O[C@H]1CN(C)Cc1ccc(C(=O)Nc2ccccc2N)cc1	inactive
C[C@H](CO)N1C[C@H](C)[C@@H](CN(C)Cc2ccc(Cl)c(Cl)c2)OCCCC[C@H](C)Oc2ccc(N(C)C)cc2C1=O	inactive

SMILES	cytotoxicity call
Cl.NCCCC(N)C(=O)O (stereo not given)	active
C[C@H](CO)N1C[C@H](C)[C@H](CN(C)CC2CC2)OCCCC[C@H](C)Oc2ccc(NC(=O)Nc3ccc4c(c3)OCO4)cc2C1=O	inactive
C[C@@H]1CN([C@H](C)CO)C(=O)c2cc(NS(C)(=O)=O)ccc2O[C@H]1CN(C)C(=O)Nc1ccc(C(F)(F)F)cc1	inactive
O=C(N[C@H]1CC=CC[C@H](CC(=O)N(CCO)Cc2ccccc2)C(=O)N[C@H](Cc2ccccc2)COC1=O)OCC1c2ccccc2-c2ccccc21	inactive
COc1ccc(CN(C)C[C@H]2OCCCC[C@H](C)Oc3ccc(NC(=O)CCC(F)(F)F)cc3C(=O)N([C@@H](C)CO)C[C@H]2C)cc1	inactive
C[C@@H]1CN([C@H](C)CO)S(=O)(=O)c2ccc(C#Cc3ccncc3)cc2O[C@@H]1CN(C)C(=O)C1CCCCC1	active
Cc1ccccc1S(=O)(=O)N(C)C[C@@H]1Oc2ccc(NC(=O)Nc3cc(Cl)cc(Cl)c3)cc2CC(=O)N([C@@H](C)CO)C[C@@H]1C	inactive
C[C@@H]1CN([C@H](C)CO)C(=O)Cc2cc(NC(=O)CCCCCC(=O)Nc3ccccc3N)ccc2O[C@@H]1CN(C)Cc1ccc(Oc2ccccc2)cc1	active
Cc1ccc(S(=O)(=O)Nc2ccc3c(c2)C(=O)N([C@@H](C)CO)C[C@@H](C)[C@@H](CN(C)S(=O)(=O)c2ccc(Cl)cc2)OCCCC[C@H](C)O3)cc1	inactive
Cc1ccc(S(=O)(=O)N(C)C[C@H]2Oc3ccc(NC(=O)NC(C)C)cc3CC(=O)N([C@@H](C)CO)C[C@@H]2C)cc1	inactive
C[C@@H]1CN([C@@H](C)CO)C(=O)c2cc(NC(=O)NC3CCCCC3)ccc2O[C@H]1CN(C)Cc1ccc(Cl)c(Cl)c1	inactive
CCCN(C)C[C@H]1OCCCC[C@H](C)Oc2ccc(NC(=O)c3ccccc3)cc2C(=O)N([C@@H](C)CO)C[C@H]1C	inactive
C[C@H](CO)N1C[C@H](C)[C@@H](CN(C)CC2CCCCC2)Oc2ccc(NC(=O)Cc3cn(C)c4ccccc34)cc2C1=O	inactive
NC1CCCCC1N.O=C1[O][Pt][O]C1=O (stereo not given)	active
CC(C)NC(=O)N(C)C[C@@H]1Oc2ccc(NS(=O)(=O)c3ccc(F)cc3)cc2C(=O)N([C@@H](C)CO)C[C@H]1C	inactive
C[C@@H]1CN([C@H](C)CO)C(=O)c2cc(NS(=O)(=O)c3ccc(F)cc3)ccc2O[C@@H]1CN(C)S(=O)(=O)c1ccc(F)cc1	inactive
C[C@@H]1CN([C@@H](C)CO)C(=O)c2cccc(NC(=O)C3CCOCC3)c2O[C@@H]1CN(C)S(=O)(=O)c1ccc(F)cc1	inactive
C/C=C/c1cnc2c(c1)C(=O)N([C@H](C)CO)C[C@@H](C)[C@@H](CN(C)S(=O)(=O)c1ccc(OC)cc1)O2	inactive
C[C@@H]1CCCCO[C@@H](CN(C)C)[C@@H](C)CN([C@H](C)CO)C(=O)c2cc(NC(=O)Nc3ccc(C(F)(F)F)cc3)ccc2O1	active
CCOC(=O)COc1ccc2c(=O)cc(-c3ccccc3)oc2c1	active
CCCCC(=O)C1CCCC=C1C(=O)O (stereo not given)	inactive
C[C@@H]1CN([C@H](C)CO)C(=O)c2cc(NC(=O)Nc3ccc(F)cc3)ccc2O[C@@H](C)CCCCO[C@H]1CN(C)Cc1ccncc1	inactive

SMILES	cytotoxicity call
C[C@H]1CN([C@@H](C)CO)C(=O)c2cc(N(C)C)ccc2O[C@H]1CN(C)S(=O)(=O)c1ccc(Cl)cc1	inactive
COc1ccc([C@H]([C@H](Cc2ccccc2)OC(C)=O)N(C[C@@H](/C=C/c2ccccc2)CC(=O)N(C)C)[C@@H](Cc2ccccc2)C(OC)OC)cc1	active
CCCC#Cc1ccc2c(c1)O[C@H](CN(C)S(=O)(=O)c1cccc(OC)c1)[C@H](C)CN([C@H](C)CO)S2(=O)=O	inactive
C[C@H]1CN([C@@H](C)CO)C(=O)Cc2cc(NC(=O)Nc3ccccc3)ccc2O[C@@H]1CN(C)Cc1ccc(C(=O)Nc2ccccc2N)cc1	inactive
C[C@H]1CCCCO[C@H](CN(C)Cc2ccccc2)[C@@H](C)CN([C@@H](C)CO)C(=O)c2cc(NS(=O)(=O)c3ccc(Cl)cc3)ccc2O1	inactive
Cc1ccc(S(=O)(=O)N(C)C[C@H]2Oc3ccc(NS(=O)(=O)c4c(C)noc4C)cc3CC(=O)N([C@@H](C)CO)C[C@@H]2C)cc1	inactive
CCN(CC)CCNc1nc(=O)[nH]nc1C	inactive
C[C@H]1CN([C@@H](C)CO)C(=O)c2cc(/C=C/c3ccccc3)cnc2O[C@@H]1CN(C)C(=O)c1cnccn1	inactive
C[C@H]1CN([C@@H](C)CO)C(=O)Cc2cc(NC(=O)Nc3cccc4ccccc34)ccc2O[C@H]1CN(C)S(=O)(=O)c1cccs1	inactive
COc1ccc(-c2nc(-c3ccc(C)cc3C)cs2)cc1	inactive
COCC(=O)N1C[C@@H](C)[C@H](OC)CN(C)C(=O)c2ccc(NC(=O)c3ccc(OC)cc3)cc2OC[C@@H]1C	inactive
O=C(C[C@H]1C[C@H]2c3cc(NC(=O)Nc4ccccc4F)ccc3O[C@H]2[C@@H](CO)O1)NCc1ccc(Oc2ccccc2)cc1	inactive
C[C@H](C(=O)N(C)C[C@@H]1OCc2ccccc2-c2c(n(C)c3ccccc23)C(=O)N([C@H](C)CO)C[C@H]1C)c1ccccc1	inactive
C[C@H]1[C@H]([Si](C)(C)F)[C@@H](CCO)O[C@]12C(=O)N(Cc1cccc(N3C(=O)c4ccccc4Oc4ccccc43)c1)c1ccccc12	inactive
C[C@@H]1CCCCO[C@H](CN(C)S(=O)(=O)c2ccc(Cl)cc2)[C@H](C)CN([C@@H](C)CO)C(=O)c2cc(NS(=O)(=O)c3cccs3)ccc2O1	inactive
CC(C)NC(=O)[C@@H]1c2ccccc2C(=O)N(Cc2cc(F)cc(C(F)(F)F)c2)[C@H]1c1ccc(CO)cc1	inactive
O=C(C[C@H]1C[C@H]2c3cc(NC(=O)NC4CCCC4)ccc3O[C@H]2[C@@H](CO)O1)NCc1ccc(Oc2ccccc2)cc1	inactive
NC1CCC(N[C@@H]2C[C@H]2c2ccccc2)CC1 (stereo not given in full)	inactive
C[C@@H]1CN([C@H](C)CO)C(=O)c2cc(NC(=O)Cn3cnnn3)ccc2O[C@@H]1CN(C)S(=O)(=O)c1cccs1	inactive
C[C@@H]1CN([C@@H](C)CO)C(=O)c2cc(NS(=O)(=O)c3ccc(F)cc3)ccc2O[C@@H]1CN(C)S(=O)(=O)c1ccccc1	inactive
Cn1c(=O)[nH]c2nnc(-c3ccccn3)nc2c1=O	inactive
